Assay outcomes from PubChem BioAssay.
HCMV antiviral = inhibitors of human cytomegalovirus. activity change, negative = inhibition, % at 57.5 µM. 4.5% of 410,000 active. HFF cells, HCMV-luciferase reporter, 72 h; stronger effect = lower value; in the data active = activity change below about -60%; inconclusive = no clear call, values can overlap the other calls; inactive = above about -39%; also: % is scaled to controls: 0 for no effect and ±100 for the full control effect
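Two-dose cell screen: HFF monolayers treated with compounds and infected with luciferase-expressing HCMV at 1 PFU/cell, 72 h at 37C, then lysed for luciferase measurement.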
CHX counter = counter-screen hit for Shiga toxin inhibitors, cycloheximide; 12% of 300,000 active; max response, %; cell reporter, cycloheximide protein synthesis inhibition counterscreen; AID 2314; in the data active = max response mostly above about 13%, no sharp cut-off; inactive = mostly below about 14%; also: read at 38.3 µM for the half of the compounds with a filed dose; 0% is about no effect
Shiga toxin inh = inhibitors of Shiga toxin in Vero cells; Vero cells, Shiga toxin protein synthesis inhibition reporter; inhibition, % at 38.7 µM; 9.2% of 290,000 active; AID 2315; in the data active = inhibition mostly above about 28%, no sharp cut-off; inactive = mostly below about 43%; also: 0% is about no effect
Pf growth 48h = inhibits P. falciparum growth in the first generation, 48 h; P. falciparum luciferase growth in erythrocytes, 48 h; Potency, µM (doses to about 28.7 µM), for the others: at the top dose activity change, negative = inhibition, usual class: inhibitors; 5.9% of 310,000 active; AID 504832; also: potency is read from the fitted curve at half-maximal effect; % is scaled to controls: 0 for no effect and ±100 for the full control effect
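Firefly luciferase activity from engineered P. falciparum reports growth; inhibitors lower the luminescent signal. Cultures contained 2% hematocrit erythrocytes at 0.1% final parasitemia.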
Pf growth 96h = P. falciparum growth inhibition at 96 hour, primary screen for plastid delayed-death inhibitors. Potency, µM (series often up to 28.7 µM), inactives show top-dose activity change, negative = inhibition, most hits filed as inhibitors. P. falciparum luciferase reporter growth, 96 h. 6.9% of 320,000 active. AID 504834; also: potency is read from the fitted curve at half-maximal effect; % is scaled to controls: 0 for no effect and ±100 for the full control effect
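P. falciparum expressing integrated firefly luciferase, in erythrocytes at 2% hematocrit, 0.05% parasitemia, incubated with compounds 96 h at 37 C, 5% CO2. Growth inhibition read as loss of luminescence; two-generation exposure targets delayed-death apicoplast inhibitors.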
Numbers without * were called inactive. Shown are actives, neighbours in structure and some others; about 20% of the full set was active somewhere. Unless noted, calls follow the shape of the dose curve; as a rule, active = well fitted inhibition curve with a large enough effect; inconclusive = small, poorly fitted or top-dose-only effect, or another doubt; inactive = no such curve, though single readings can be large or run the other way.

`CCCCN(CCCC)c1nc(-c2ccncc2)nc2ccccc12` gave HCMV antiviral -70.0*, CHX counter -3.4, Shiga toxin inh 0.8, Pf growth 48h inconclusive and Pf growth 96h inconclusive.
`N#Cc1cc(-c2ccccc2)oc1/N=C/c1ccccc1O` gave HCMV antiviral -11.9, CHX counter 28.9*, Shiga toxin inh 18.3, Pf growth 48h inconclusive and Pf growth 96h -7.4%.
O=S(=O)(c1ccccc1)N1CCN(C2CCN(Cc3ccccc3)CC2)CC1 was read as HCMV antiviral -23.3, CHX counter 1.4, Shiga toxin inh -14.0, Pf growth 48h 0.104µM* and Pf growth 96h 0.0%.
For C=CCNc1nc2c3ccccc3n(C(C)=O)c2s1 the results were HCMV antiviral 38.6, CHX counter 23.7, Shiga toxin inh 128.9*, Pf growth 48h inconclusive and Pf growth 96h inconclusive.
`COC1=CC(=O)OC(/C=C/c2ccccc2)C1` (configuration not stated) gave HCMV antiviral -31.5, CHX counter 23.0*, Shiga toxin inh 46.6*, Pf growth 48h 46.5% and Pf growth 96h 38.1%.
CCCNC(=O)Cn1nc(C(F)(F)F)cc1C was read as HCMV antiviral inconclusive, CHX counter 13.8, Shiga toxin inh -32.2, Pf growth 48h 22.2% and Pf growth 96h 27.0%.
CCC1CCc2nc3sc(C(=O)Nc4cccc(F)c4)c(N)c3cc2C1 (configuration not stated) was read as HCMV antiviral 19.1.
Screening Cc1ccccc1OC(=O)CSc1nnc(-c2ccc(F)cc2)o1 returned HCMV antiviral 15.5.
Cc1cccc(C(=O)OCC(=O)NC(C)CCc2ccccc2)c1 (configuration not stated) was read as HCMV antiviral -34.3, CHX counter -1.2, Shiga toxin inh 22.9, Pf growth 48h inconclusive and Pf growth 96h 9.8%.
For COc1ccc(OC)c2nc3c(C(=O)NCCN(C)C)cccc3nc12 the results were HCMV antiviral -96.2*.
`COc1ccc(-c2nn(CCC(=O)O)cc2/C=N/NC(N)=S)cc1` gave HCMV antiviral 31.7, CHX counter -0.9, Shiga toxin inh 7.4, Pf growth 48h -3.5% and Pf growth 96h 0.0%.
O=[N+]([O-])c1cccc(CN2CCN(Cc3ccc(Br)cc3)CC2)c1 was read as HCMV antiviral -73.5*, CHX counter 1.3, Shiga toxin inh -3.4, Pf growth 48h -22.0% and Pf growth 96h inconclusive.
COc1cc(S(=O)(=O)N2CCC(O)(c3cccc(C(F)(F)F)c3)CC2)ccc1-n1cnnn1 was read as HCMV antiviral -27.4, CHX counter -2.6, Shiga toxin inh -6.4, Pf growth 48h 10.4µM* and Pf growth 96h inconclusive.
For Cc1ccc(NC(=O)CCC(=O)NNC(=O)/C=C/C(=O)O)c(C)c1 the results were HCMV antiviral -35.8, CHX counter 2.8, Shiga toxin inh -8.1, Pf growth 48h 4.4% and Pf growth 96h 29.8%.
CCC(=O)N1CCN(c2ccc(NC(=S)NC(=O)c3cc4ccccc4o3)cc2)CC1 was read as HCMV antiviral 0.7, CHX counter 24.9, Shiga toxin inh 21.4, Pf growth 48h 16.4% and Pf growth 96h 2.1%.
For CC(NC(=O)CSc1nc(-c2ccccc2F)nc2cc(=O)[nH]n12)c1nc2ccccc2n1C (configuration not stated) the results were HCMV antiviral 10.7.
For Nc1ccc(-c2nc3ncccc3o2)cc1 the results were HCMV antiviral inconclusive, CHX counter 33.7*, Shiga toxin inh 30.9*, Pf growth 48h 49.9% and Pf growth 96h inconclusive.
For Cc1ccc(C#CC[N+]2(C)CCCCC2)cc1 the results were HCMV antiviral 10.0, CHX counter -2.5, Shiga toxin inh 4.8, Pf growth 48h 6.57µM* and Pf growth 96h 1.85µM*.
`Cc1cc(C)n2nc(CC(=O)NCc3ccccc3Cl)nc2n1` gave HCMV antiviral -31.8, CHX counter 6.2, Shiga toxin inh 40.1, Pf growth 48h 7.0% and Pf growth 96h 3.29µM*.
Screening O=S(=O)(Nc1nccs1)c1ccc(Br)cc1 returned HCMV antiviral 6.6, CHX counter -2.6, Shiga toxin inh 1.8, Pf growth 48h 8.0% and Pf growth 96h 23.3%.
For O=C(Cn1nnc2ccccc21)OCC(=O)c1ccc(Cl)c(Cl)c1 the results were HCMV antiviral -6.8, CHX counter -3.0, Shiga toxin inh 8.0 and Pf growth 48h inconclusive.
Screening CCSc1ccc([C@@H]2[C@H]3C(=O)N(CC)C(=O)[C@H]3[C@]3(C(=O)OC)CCCCN23)cc1 returned HCMV antiviral 18.9, Pf growth 48h 4.15µM* and Pf growth 96h 4.65µM*.
CCCCN(C(=O)C1CCCC1)c1c(N)n(Cc2ccccc2)c(=O)[nH]c1=O was read as HCMV antiviral -8.3.
For Cc1nn(-c2ccccc2)c(N2CCCC2)c1/C=C1\N=C(c2ccc(F)cc2)OC1=O the results were HCMV antiviral -35.7, CHX counter -2.7, Shiga toxin inh -4.4, Pf growth 48h -15.3% and Pf growth 96h -18.2%.
Clc1cccc(Cl)c1CSc1nnc(/C=C/c2ccccc2)o1 was read as HCMV antiviral -17.1, CHX counter 4.7, Shiga toxin inh 76.1, Pf growth 48h 54.9% and Pf growth 96h 0.0%.
Screening COc1cccc(N2CCN(C(=O)c3cc4c(=O)n(Cc5ccco5)ccc4nc3C)CC2)c1 returned HCMV antiviral -21.6.
`O=C(CCC(=O)c1cccs1)NNC(=O)c1cc(Cl)ccc1Cl` gave HCMV antiviral 17.4.
CSc1ccccc1NC(=O)CSCc1nc2sc(C)c(C)c2c(=O)[nH]1 was read as HCMV antiviral -22.1, Pf growth 48h -25.1% and Pf growth 96h -1.9%.
O=C(COC(=O)c1cccnc1Cl)c1ccc(OC(F)F)cc1 was read as HCMV antiviral -25.5, CHX counter 10.8, Shiga toxin inh -11.2, Pf growth 48h 17.8% and Pf growth 96h 25.9%.
O=C1Nc2ccccc2C(O)(C(=O)NCc2ccc3c(c2)OCO3)N1c1ccc(Cl)c(Cl)c1 (configuration not stated) was read as HCMV antiviral 19.0, CHX counter 0.5, Shiga toxin inh -6.3 and Pf growth 48h inconclusive.
For CC1=NN(c2ccc(Cl)cc2)C(=O)/C1=C\c1cccn1-c1ccc(S(N)(=O)=O)cc1 the results were HCMV antiviral -8.2, CHX counter -1.6, Shiga toxin inh -10.5, Pf growth 48h -5.0% and Pf growth 96h inconclusive.
CC(C)Oc1ccc(S(=O)(=O)N2CCOCC2)cc1NC(=O)C1COc2ccccc2O1 (configuration not stated) was read as HCMV antiviral -15.6, Pf growth 48h 11.7µM* and Pf growth 96h 11.7µM*.
For Cc1ccc(S(=O)(=O)N2CCC(C(=O)N3CCC[C@H]3C(=O)NCc3ccco3)CC2)cc1 the results were HCMV antiviral -37.2, CHX counter -2.7, Shiga toxin inh 23.2, Pf growth 48h 11.7µM* and Pf growth 96h 13.1µM*.
